Data on three molecules can be found in PubChem BioAssay (EPA / NIEHS).

Active and inactive are the calls of the source. Rule for the calls: active = hit-call score of the fitted dose curve at least 0.9, where 1 is the maximum; inactive = score below 0.9.

Details in all cases: mRNA level, 48 h; actives raise or lower the signal
Read-out in assay [1]: Glutamate-cysteine ligase catalytic (GCLC), GCLC (gene 2729)
The assay is described as follows: LTEA_HepaRG_GCLC: Life Technologies and Expression Analysis (LTEA) Assay for Glutamate-cysteine ligase catalytic (GCLC) using HepaRG (AID 2283498). In short, it runs like this:
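Differentiated HepaRG cells exposed 48 h in serum-free induction medium, eight-point half-log series topping at 100 uM in 0.5% DMSO, duplicates. GCLC mRNA by qRT-PCR normalized to ACTB, GAPDH and POLR2A, fitted bidirectionally versus DMSO.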

Read-out in assay [2]: growth arrest and DNA damage 45 (GADD45G), GADD45G (gene 10912)
In words: LTEA_HepaRG_GADD45G: Life Technologies and Expression Analysis (LTEA) Assay for growth arrest and DNA damage 45 (GADD45G) using HepaRG (AID 2283499). In short, it runs like this: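 Gain or loss of GADD45G mRNA, quantified by TaqMan qRT-PCR against three housekeeping genes, is fitted in both directions relative to 0.5% DMSO. Human HepaRG cultures receive test chemical for 48 h at up to 100 uM.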

Read-out in assay [3]: Glutamate-cysteine ligase regulatory (GCLM), GCLM (gene 2730)
In words: LTEA_HepaRG_GCLM: Life Technologies and Expression Analysis (LTEA) Assay for Glutamate-cysteine ligase regulatory (GCLM) using HepaRG (AID 2283500). The method, boiled down: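 Differentiated HepaRG cells exposed 48 h in serum-free induction medium to eight half-log concentrations up to 100 uM (0.5% DMSO). GCLM mRNA by TaqMan qRT-PCR, normalized to ACTB, GAPDH and POLR2A; bidirectional fit versus DMSO.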

Read-out in assay [4]: Heat shock 70 kDa protein 1 (HSPA1A), gene 3303
The assay is described as follows: LTEA_HepaRG_HSPA1A: Life Technologies and Expression Analysis (LTEA) Assay for Heat shock 70 kDa protein 1 (HSPA1A) using HepaRG (AID 2283502). In short, it runs like this:
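Human HepaRG cells in serum-free induction medium were exposed in duplicate for 48 h to 8 half-log concentrations, highest 100 uM, in 0.5% DMSO. HSPA1A mRNA read by TaqMan qRT-PCR, normalized to ACTB, GAPDH, POLR2A, fitted bidirectionally against DMSO.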

Read-out in assay [5]: Hypoxia-inducible factor 1-alpha (Homo sapiens) (UniProt Q16665)
In words: LTEA_HepaRG_HIF1A: Life Technologies and Expression Analysis (LTEA) Assay for Hypoxia-inducible factor 1 (HIF1A) Trancription factor using HepaRG (AID 2283503). The method, boiled down: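 Differentiated HepaRG cells in serum-free induction medium exposed 48 h, in duplicate, to 8-point half-log series from 100 uM in 0.5% DMSO. HIF1A mRNA measured by TaqMan qRT-PCR, normalized to ACTB/GAPDH/POLR2A, fitted bidirectionally versus DMSO.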

Read-out in assay [6]: 3-Hydroxy-3-Methylglutaryl-CoA Synthase 2 (HMGCS2), HMGCS2 (gene 3158)
In words: LTEA_HepaRG_HMGCS2: Life Technologies and Expression Analysis (LTEA) Assay for 3-Hydroxy-3-Methylglutaryl-CoA Synthase 2 (HMGCS2) using HepaRG (AID 2283504). In short, it runs like this:
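HepaRG, plated 48 h then switched to serum-free induction media; cmpd 8-pt, max 100 uM, 1/2-log, 0.5% DMSO, n=2, 48 h. HMGCS2 mRNA by Fluidigm TaqMan qRT-PCR, ACTB/GAPDH/POLR2A norm; bidirectional fit vs DMSO.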

Read-out in assay [7]: HGF (gene 3082)
The assay is described as follows: LTEA_HepaRG_HGF: Life Technologies and Expression Analysis (LTEA) Assay for Hepatocyte Growth Facto (HGF) using HepaRG (AID 2283505). In short, it runs like this:
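Read-out is HGF transcript level by qRT-PCR, normalized to three housekeeping genes, fitted bidirectionally against 0.5% DMSO vehicle. Human HepaRG cells received test chemicals for 48 h at up to 100 uM.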

Read-out in assay [8]: Insulin Like Growth Factor 1 (IGF1), IGF1 (gene 3479)
The assay is described as follows: LTEA_HepaRG_IGF1: Life Technologies and Expression Analysis (LTEA) Assay for Insulin Like Growth Factor 1 (IGF1) using HepaRG (AID 2283506). In short, it runs like this:
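Differentiated HepaRG cells in serum-free induction medium, exposed 48 h in duplicate to 8 half-log concentrations up to 100 uM in 0.5% DMSO. IGF1 mRNA by Fluidigm qRT-PCR, normalised to ACTB, GAPDH and POLR2A.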

Read-out in assay [9]: Intercellular Adhesion Molecule 1 (ICAM1), ICAM1 (gene 3383)
The assay is described as follows: LTEA_HepaRG_ICAM1: Life Technologies and Expression Analysis (LTEA) Assay for Intercellular Adhesion Molecule 1 (ICAM1) using HepaRG (AID 2283507). In short, it runs like this:
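Readout is qRT-PCR mRNA level, normalized to three housekeeping genes and fitted bidirectionally against 0.5% DMSO vehicle. Human HepaRG cultures received compound for 48 h, top concentration 100 uM with half-log dilutions.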

Read-out in assay [10]: Insulin-like growth factor-binding protein 1 (IGFBP1), IGFBP1 (gene 3484)
In words: LTEA_HepaRG_IGFBP1: Life Technologies and Expression Analysis (LTEA) Assay for Insulin-like growth factor-binding protein 1 (IGFBP1) using HepaRG (AID 2283508). In short, it runs like this:
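Thawed HepaRG cells are plated for 48 h, switched to serum-free induction medium, then dosed in duplicate for another 48 h (100 uM top, half-log steps). Lysates in RLT go to qRT-PCR, and gain or loss of signal is fitted relative to vehicle.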

Read-out in assay [11]: Interleukin 6 (IL6), IL6 (gene 3569)
The assay is described as follows: LTEA_HepaRG_IL6: Life Technologies and Expression Analysis (LTEA) Assay for Interleukin 6 (IL6) using HepaRG (AID 2283509). In short, it runs like this:
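HepaRG cells exposed in duplicate for 48 h to eight half-log concentrations, top 100 uM, in 0.5% DMSO serum-free induction medium. mRNA measured by qRT-PCR, normalized to ACTB, GAPDH and POLR2A. Bidirectional fit versus DMSO.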

Read-out in assay [12]: Interleukin 6 Receptor (IL6R), IL6R (gene 3570)
In words: LTEA_HepaRG_IL6R: Life Technologies and Expression Analysis (LTEA) Assay for Interleukin 6 Receptor (IL6R) using HepaRG (AID 2283510). The method, boiled down:
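Differentiated HepaRG cells, plated 48 h, then exposed in duplicate for 48 h in serum-free induction medium to 8 half-log concentrations (top 100 uM, 0.5% DMSO). IL6R mRNA measured by TaqMan qRT-PCR, normalized to ACTB/GAPDH/POLR2A; bidirectional fit vs DMSO.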

Read-out in assay [13]: Potassium channel subfamily K member 1 (KCNK1), KCNK1 (gene 3775)
In words: LTEA_HepaRG_KCNK1: Life Technologies and Expression Analysis (LTEA) Assay for Potassium channel subfamily K member 1 (KCNK1) using HepaRG (AID 2283511). The method, boiled down:
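Differentiated HepaRG cells, 48 h exposure in serum-free induction medium with 0.5% DMSO; 8 concentrations, half-log from 100 uM, duplicate. KCNK1 mRNA by qRT-PCR, normalized to ACTB, GAPDH, POLR2A; bidirectional fit vs DMSO.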

Read-out in assay [14]: Keratin 19 (KRT19), KRT19 (gene 3880)
The assay is described as follows: LTEA_HepaRG_KRT19: Life Technologies and Expression Analysis (LTEA) Assay for Keratin 19 (KRT19) using HepaRG (AID 2283512). The method, boiled down:
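KRT19 transcript levels, measured by Fluidigm qRT-PCR against three housekeeping genes, are fitted for gain or loss of signal relative to DMSO. Human HepaRG cells receive test chemicals (top 100 uM, half-log steps, 0.5% DMSO) for 48 hours.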

Read-out in assay [15]: JUN Transcription Factor, JUN (gene 3725)
In words: LTEA_HepaRG_JUN: Life Technologies and Expression Analysis (LTEA) Assay for JUN Transcription Factor using HepaRG (AID 2283513). The method, boiled down: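 HepaRG cells, 48 h post-plating, exposed 48 h in serum-free induction medium to 8-point half-log series (top 100 uM, 0.5% DMSO), duplicate; mRNA by qRT-PCR (TaqMan, Fluidigm), normalized to ACTB/GAPDH/POLR2A; bidirectional fit vs DMSO.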

Read-out in assay [16]: Lipase C (LIPC), LIPC (gene 3990)
In words: LTEA_HepaRG_LIPC: Life Technologies and Expression Analysis (LTEA) Assay for Lipase C (LIPC) using HepaRG (AID 2283514). The method, boiled down: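 HepaRG cells, 48 h after plating, treated in duplicate for 48 h in serum-free induction medium over 8 half-log concentrations from 100 uM, 0.5% DMSO. LIPC mRNA by TaqMan qRT-PCR normalized to ACTB/GAPDH/POLR2A; bidirectional fit versus DMSO.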

Read-out in assay [17]: Lipoprotein lipase (LPL), LPL (gene 4023)
In words: LTEA_HepaRG_LPL: Life Technologies and Expression Analysis (LTEA) Assay for Lipoprotein lipase (LPL) using HepaRG (AID 2283515). In short, it runs like this:
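Differentiated HepaRG cells, plated 48 h, then exposed 48 h in serum-free induction medium to 8 concentrations (top 100 uM, half-log steps) in 0.5% DMSO, duplicate. LPL mRNA measured by qRT-PCR, normalized to ACTB, GAPDH and POLR2A.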

Read-out in assay [18]: MicroRNA 122 (MIR122), gene 406906
The assay is described as follows: LTEA_HepaRG_MIR122: Life Technologies and Expression Analysis (LTEA) Assay for MicroRNA 122 (MIR122) using HepaRG (AID 2283516). Note: the transcript read is the microRNA miR-122. The method, boiled down: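 Differentiated human HepaRG cells in serum-free induction medium exposed 48 h to 8 half-log concentrations from 100 uM in 0.5% DMSO, duplicate. MIR122 quantified by Fluidigm TaqMan qRT-PCR, normalised to ACTB, GAPDH, POLR2A; fold change fitted bidirectionally versus DMSO.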

Read-out in assay [19]: matrix metalloproteinase-10 (MMP10), MMP10 (gene 4319)
In words: LTEA_HepaRG_MMP10: Life Technologies and Expression Analysis (LTEA) Assay for matrix metalloproteinase-10 (MMP10) using HepaRG (AID 2283517). In short, it runs like this: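 Differentiated HepaRG cells in serum-free induction medium exposed 48 h in duplicate to 8-point half-log series up to 100 uM in 0.5% DMSO. mRNA quantified by qRT-PCR, normalised to ACTB, GAPDH, POLR2A; bidirectional fit versus DMSO.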

Read-out in assay [20]: Glutathione S-transferase M3 (GSTM3), GSTM3 (gene 2947)
The assay is described as follows: LTEA_HepaRG_GSTM3: Life Technologies and Expression Analysis (LTEA) Assay for Glutathione S-transferase M3 (GSTM3) using HepaRG (AID 2283501). In short, it runs like this: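 HepaRG, plated 48 h, then serum-free induction medium; test chemical 48 h, duplicate; 100 uM top, half-log x8, 0.5% DMSO. Read-out: GSTM3 mRNA (TaqMan qRT-PCR, Fluidigm array). Bidirectional fit vs DMSO.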

Sequence of Hypoxia-inducible factor 1-alpha (Homo sapiens) (Q16665 whole entry, looked up): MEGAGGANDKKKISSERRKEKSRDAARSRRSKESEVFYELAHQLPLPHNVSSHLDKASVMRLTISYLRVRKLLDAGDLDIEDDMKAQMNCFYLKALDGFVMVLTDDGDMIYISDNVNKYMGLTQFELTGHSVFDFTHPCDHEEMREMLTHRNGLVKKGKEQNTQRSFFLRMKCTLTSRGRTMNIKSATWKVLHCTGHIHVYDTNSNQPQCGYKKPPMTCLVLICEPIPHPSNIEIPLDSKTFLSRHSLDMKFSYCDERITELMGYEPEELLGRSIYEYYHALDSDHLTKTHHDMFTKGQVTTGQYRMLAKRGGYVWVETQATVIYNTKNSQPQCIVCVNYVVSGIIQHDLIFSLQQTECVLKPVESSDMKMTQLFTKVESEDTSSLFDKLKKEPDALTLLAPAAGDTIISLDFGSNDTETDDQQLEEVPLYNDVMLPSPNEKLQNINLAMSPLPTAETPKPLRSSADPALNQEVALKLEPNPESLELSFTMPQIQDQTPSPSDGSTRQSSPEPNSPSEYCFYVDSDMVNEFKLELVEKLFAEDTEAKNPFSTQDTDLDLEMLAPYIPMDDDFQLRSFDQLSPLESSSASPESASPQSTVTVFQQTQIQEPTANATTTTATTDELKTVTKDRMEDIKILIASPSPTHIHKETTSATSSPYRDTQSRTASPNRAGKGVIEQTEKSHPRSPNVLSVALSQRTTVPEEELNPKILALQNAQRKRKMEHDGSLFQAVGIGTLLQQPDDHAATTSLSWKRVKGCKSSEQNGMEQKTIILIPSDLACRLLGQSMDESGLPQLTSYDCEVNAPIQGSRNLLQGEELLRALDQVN

Broadly, the AC50 is the concentration at which the activity in the assay is half-maximal. As to `Oc1cc(Cl)c(Cl)cc1Cl`, the molecule was called inactive in assay [1], in [2], in assay [3], in assay [4], in assay [5] and in [6]. The molecule was classed as inactive in assay [7], in assay [8], in assay [9], in assay [10], in assay [11] and in assay [12]. The result in assay [13], in assay [15], in [16], in assay [17], in assay [18] and in assay [19] was inactive. The AC50 in [14] was 50 µM (active).
Turning to `OCCN(CCO)CCO`, the result in assay [1], in assay [2], in assay [3], in assay [20], in assay [4] and in [5] was inactive. Also, the molecule was called inactive in assay [6], in [7], in [8], in assay [9], in [10] and in [11]. In addition, the molecule was classed as inactive in assay [12], in [13], in assay [14], in assay [15], in assay [16] and in [17]. Besides, the call in assay [18] and in assay [19] was inactive.
For `O=C(O)C1(c2ccc3c(c2)OC[C@H](Cc2ccc(-c4ccccc4)cc2)[C@H]3O)CCCC1`, the AC50 in assay [1] is 75.6 µM (active); in assay [4], 78.2 µM (active); in assay [5] it was 82.3 µM (active); in assay [8], 15.8 µM (active); in assay [9] it was 64.4 µM (active); in assay [10] it was 50 µM (active). The half-maximal activity concentration (AC50) in assay [11] is 78.4 µM (active); in assay [15] it was 88.4 µM (active). Besides, the call in assay [2], in [3], in [20], in assay [6], in assay [7] and in assay [12] was inactive. Also, the result in [13], in [14], in assay [16], in [17], in assay [18] and in assay [19] was inactive.
